# According to PubChem BioAssay (Tox21):
# Several values for one entry are separate records, joined by “and”; a condition that tells them apart may be missing. Equal entries are not always repeated. Results filed as inconclusive are left out. Activity calls are given as the source filed them. Calls come from the whole dose curve; as a rule, active = well fitted cell-killing curve with a large enough effect in the repeat runs; inconclusive = weak or mixed curves; inactive = flat fitted curve, though single readings scatter.
# Assay: qHTS RealTime-Glo MT Cell Viability Assay in HepG2 cells - 8 hour (AID 1224873); note: nearly all actives have a fitted effect of over 55% in size
# Conditions: RealTime-Glo luminescence; series mostly up to 76.8 µM; viability change, negative = cytotoxic: at the top concentration
# From the text: National Center for Advancing Translational Sciences [NCATS]
# NIH Chemical Genomics Center [NCGC]
# U.S. Environmental Protection Agency [EPA]
# National Institutes of Environmental Health Sciences [NIEHS]
# National Toxicology Program [NTP]
# U.S. Food and Drug Administration [FDA]
# Measure of cell viability is critical in the cell-base assay. Analysis of cell viability is necessary for the characterization of cell responses to cytotoxic drugs and environmental stress. A RealTime-Glo MT Cell Viability Assay to monitor cell viability in real time of continues cell culture during 40 hours of compound treatment was used to screen Tox21 10K library compounds in HepG2 cells. The RealTime-Glo MT Cell Viability Assay is a nonlytic, homogeneous, bioluminescent method to measure cell viability in real time using a simple, plate-based method. The assay involves adding NanoLuc luciferase and a cell-permeant prosubstrate to cells in culture. Viable cells reduce the proprietary prosubstrate to generate a substrate for NanoLuc luciferase. This substrate diffuses from cells into the surrounding culture medium, where it is rapidly used by the NanoLuc Enzyme to produce a luminescent signal. The signal correlates with the number of viable cells, making the assay well suited for cytotoxicity studies.
# Tox21 Assay Protocol Summary:
# The mixture of HepG2 cell suspension and reagents were dispensed at 600cells/6 ul/well in 1536-well tissue culture treated black solid bottom plates using a Multidrop dispenser. After the assay plates were incubated at a 37 C/5% CO2 incubator for 5 hours, 23 nL of compounds dissolved in DMSO, positive and negative controls was transferred to the assay plate by a pintool work station. The plates were incubated at 37 C for 40 hours. The luminescence intensity were measured at 0h, 8h, 16h, 24h, 32h and 40h time points using ViewLux plate reader during compound treatment.
# % is set by controls: 0 for no effect and ±100 for the full control effect; potency is the fitted concentration of half-maximal effect.
Structure (SMILES),"viability change, negative = cytotoxic",Potency
CCCCCCCC(C)=O,0.335% (inactive),–
COc1cc(C(=O)NS(=O)(=O)c2ccccc2C)ccc1Cc1cn(C)c2ccc(NC(=O)OC3CCCC3)cc12,1% [at 35.3 µM] (inactive),–
CCCCCCCCCCc1ccccc1,2.06% (inactive),–
c1ccc(Sc2ccccc2)cc1,3.17% (inactive),–
S=P(N1CC1)(N1CC1)N1CC1,0.64% (inactive),–
CCCCCCCCCCCCCOP(=O)(O)O,4.92% (inactive),–
CCCCCCCCCCCCOC(=O)c1cc(O)c(O)c(O)c1,–,48.8 µM (active) and 43.6 µM (active)
CC1(C)C(=O)N(Br)C(=O)N1Br,-3.92% (inactive),–
O=C(Nc1ccc(Cl)c(Cl)c1)c1cc(Cl)cc(Cl)c1O,-13.2% (inactive),–
COc1ccc2sc(C(=O)Nc3nnn[nH]3)c(OC(C)C)c2c1,2.41% (inactive),–
O=S(=O)(O)CCCN1CCOCC1,1.8% (inactive),–
COc1cc(C=C2CCC/C(=C\c3ccc(O)c(OC)c3)C2=O)ccc1O,-25.2% [at 35.3 µM] (inactive),–
c1cc[nH]c1,3.64% (inactive),–
OCCCCl,0.611% (inactive),–
Cc1cn[nH]c1,1.93% [at 35.3 µM] (inactive),–
C#CC(O)CCC (stereo not given),0.648% (inactive),–
C[Si](C)(C)Cl,-0.493% (inactive),–
CCCCCCCCCCCCCc1ccccc1,-9.44% [at 35.3 µM] (inactive),–
Cc1c(C)n(Cc2ccccc2)c2ccc(C(=O)OCCN(C)C)cc12,-23.6% [at 35.3 µM] (inactive),–
c1ccc(Nc2cccc3ccccc23)cc1,-17.3% (inactive),–

Structure (SMILES),"viability change, negative = cytotoxic",Potency
CN(C)CCOC(c1ccccc1)c1ccccc1 (tested in a mixture with another compound),-3.31% (inactive),–
CCCCCCCC/C=C/CCCOC(C)=O,4.82% (inactive),–
Cn1cccc1,5.38% (inactive),–
COc1ccccc1C=O,-15.5% (inactive),–
Oc1ccc(-c2ccccc2)c(Cl)c1,-26.9% (inactive),–
O=C1C=CC(=O)N1c1ccccc1,–,19.5 µM (active)
CC(C)c1cccc(C(C)C)c1N1C(=O)c2ccc(O)cc2C1=O,–,43.6 µM (active)
CCc1cccc(C)c1,-12.8% (inactive),–
CN1[C@@H]2CC[C@@H]1CC(OC(=O)C(CO)c1ccccc1)C2 (stereo not given in full),-1.57% [at 35.3 µM] (inactive),–
CC(=O)Oc1ccc(C2(c3ccc(OC(C)=O)cc3)C(=O)Nc3ccccc32)cc1,-3.39% [at 35.3 µM] (inactive),–
Cc1cc(=O)[nH]c(=O)[nH]1,-2.97% (inactive),–
CC1CCCCC1,0.221% (inactive),–
CCC(=O)OCCc1ccccc1,0.611% (inactive),–
O=C(O)CCCCCCC(=O)O,-0.136% (inactive),–
CC(C)CCOCCC(C)C,-10.9% (inactive),–
CC(=O)c1ccccc1N,-1.4% (inactive),–
CCCCCCCCCCCCCCCCCO,4.95% [at 15.8 µM] (inactive),–
CC1(C)COCN1,-14.1% (inactive),–
CCN(CC)CCCN(c1ccccc1)C1Cc2ccccc2C1,-9.24% [at 35.3 µM] (inactive),–
CCCSS/C(CCO)=C(\C)N(C=O)Cc1cnc(C)nc1N,-12.3% [at 35.3 µM] (inactive),–
